Laboratory results published in ChEMBL document CHEMBL1157539, “Thousands of chemical starting points for antimalarial lead identification” (Nature, 2010).

What was measured:
Format in all cases: functional
Plasmodium falciparum [1] = assay: GSK_TCMDC: Inhibition of Plasmodium falciparum 3D7 in whole red blood cells, using parasite LDH activity as an index of growth. Test compounds present at 2uM
Plasmodium falciparum [2] = assay: GSK_TCMDC: Inhibition of Plasmodium falciparum Dd2 in whole red blood cells, using parasite LDH activity as an index of growth. Test compounds present at 2uM
HepG2 = assay: GSK_TCMDC: Percent inhibition of human HepG2 cell line. Test compounds present at 10uM.

How did the Inhibition (Plasmodium falciparum [1]) turn out when `O=C(NCc1ccc(Cl)cc1)c1ccc(C(=O)NCC2CCCN2CC2CCCCC2)cc1.O=C(O)C(F)(F)F` (stereo not drawn) was run?
Its Inhibition is 97%.

What about the Inhibition (Plasmodium falciparum [2]) of the same compound?
The Inhibition was 10%.

And the Inhibition (HepG2)?
Its Inhibition is 21%.

Which Inhibition (Plasmodium falciparum [1]) does the source give for `Cc1cc(C)c(S(=O)(=O)N2CCCCC(c3cccc(C(F)(F)F)c3)=N2)c(C)c1` here?
The Inhibition was 94%.

And the Inhibition (Plasmodium falciparum [2])?
The Inhibition was 95%.

What about the Inhibition (HepG2) of the same compound?
The Inhibition was 0%.

Which results are given for `N=C(NCCCCCCNC(=N)NC(=N)c1ccc(Cl)cc1)NC(=N)c1ccc(Cl)cc1`?
Inhibition (Plasmodium falciparum [1]): 98%; Inhibition (Plasmodium falciparum [2]): 99%; Inhibition (HepG2): 10%

Which results are given for `Cc1cc2c(cc1Cl)N(C(=O)Nc1cc(F)cc(-c3cncnc3)c1)CC2`?
Inhibition (Plasmodium falciparum [1]): 96%; Inhibition (Plasmodium falciparum [2]): 59%; Inhibition (HepG2): 0%

How did the Inhibition (Plasmodium falciparum [1]) turn out when `COc1ccc2c(c1)CC(CNC[C@H](O)c1cccc(Cl)c1)CC2` (stereo partly drawn) was run?
The Inhibition was 94%.

And the Inhibition (Plasmodium falciparum [2])?
Its Inhibition is 73%.

And the Inhibition (HepG2)?
The Inhibition was 1%.

How did the Inhibition (Plasmodium falciparum [1]) turn out when `CCCc1cc(NC2CCN(C)CC2)nc(Nc2ccc(C)cc2)n1` was run?
Its Inhibition is 100%.

What about the Inhibition (Plasmodium falciparum [2]) of the same compound?
The Inhibition was 20%.

And the Inhibition (HepG2)?
The Inhibition was 25%.

What does the source list for `O=c1cc(NCCCNCc2ccc(C(F)(F)F)c(F)c2)[nH]c2ccccc12`?
Inhibition (Plasmodium falciparum [1]): 93%; Inhibition (Plasmodium falciparum [2]): 26%; Inhibition (HepG2): 5%

What does the source list for `O=C(O)C(F)(F)F.O=C(c1cccs1)N(Cc1cccc(-c2ccc(CNCCc3ccccc3)cc2)c1)C1CCN(Cc2ccccc2)CC1`?
Inhibition (Plasmodium falciparum [1]): 95%; Inhibition (Plasmodium falciparum [2]): 76%; Inhibition (HepG2): 3%

For `N#Cc1ccc(N/C(=N\c2ccc(-c3ccccc3)cc2)NC2CCCc3ccccc32)c(O)c1` (stereo not drawn), which Inhibition (Plasmodium falciparum [1]) is on record?
The Inhibition was 99%.

And the Inhibition (Plasmodium falciparum [2])?
Its Inhibition is 98%.

And the Inhibition (HepG2)?
Its Inhibition is 0%.

What does the source list for `CC(=O)Nc1cccc(C(=O)Nc2cccc(-c3ccc(-c4nc5cc(F)ccc5[nH]4)s3)c2)c1`?
Inhibition (Plasmodium falciparum [1]): 94%; Inhibition (Plasmodium falciparum [2]): 30%; Inhibition (HepG2): 88%

How did the Inhibition (Plasmodium falciparum [1]) turn out when `COc1ccc2nccc(N3CCC(O)(CCNCc4ccc5c(n4)NC(=O)CO5)CC3)c2n1.Cl` was run?
Its Inhibition is 100%.

What about the Inhibition (Plasmodium falciparum [2]) of the same compound?
The Inhibition was 24%.

What about the Inhibition (HepG2) of the same compound?
Its Inhibition is 18%.

`Cc1nc2ccccc2c(=O)n1NCc1ccc(Cl)c(Cl)c1` was tested. Which Inhibition (Plasmodium falciparum [1]) did it give?
Its Inhibition is 96%.

What about the Inhibition (Plasmodium falciparum [2]) of the same compound?
The Inhibition was 92%.

And the Inhibition (HepG2)?
Its Inhibition is 12%.

Which Inhibition (Plasmodium falciparum [1]) does the source give for `O=C(/C=C/c1ccc(Cl)c(Cl)c1)NCCCCCN1CCC(NC(=O)Nc2ccc([N+](=O)[O-])cc2)CC1` here?
The Inhibition was 100%.

And the Inhibition (Plasmodium falciparum [2])?
Its Inhibition is 2%.

And the Inhibition (HepG2)?
Its Inhibition is 20%.

How did the Inhibition (Plasmodium falciparum [1]) turn out when `Cn1cncc1-c1cc2c(Nc3ccc(OCc4ccccc4)cc3)ncnc2cn1` was run?
The Inhibition was 99%.

And the Inhibition (Plasmodium falciparum [2])?
Its Inhibition is 75%.

What about the Inhibition (HepG2) of the same compound?
Its Inhibition is 0%.

What does the source list for `Cc1cc(Nc2c(C(N)=O)cnc3cc(-c4ccoc4)ccc23)ccc1N1CCN(C)CC1.Cl`?
Inhibition (Plasmodium falciparum [1]): 100%; Inhibition (Plasmodium falciparum [2]): 100%; Inhibition (HepG2): 7%

For `Cc1ccoc1C(=O)Nc1ccc(-c2cccc(-c3nc4cccc(C)c4[nH]3)c2)cc1`, which Inhibition (Plasmodium falciparum [1]) is on record?
Its Inhibition is 95%.

And the Inhibition (Plasmodium falciparum [2])?
The Inhibition was 69%.

What about the Inhibition (HepG2) of the same compound?
Its Inhibition is 15%.

For `OCCN1CCN(c2nc(Nc3cccc(F)c3)c3cnn(-c4ccccc4)c3n2)CC1`, which Inhibition (Plasmodium falciparum [1]) is on record?
The Inhibition was 100%.

What about the Inhibition (Plasmodium falciparum [2]) of the same compound?
The Inhibition was 76%.

And the Inhibition (HepG2)?
The Inhibition was 89%.

How did the Inhibition (Plasmodium falciparum [1]) turn out when `O=C(C=Cc1ccc(Cl)c(Cl)c1)NCCCCCN1CCC(c2n[nH]c3ccccc23)CC1` was run?
The Inhibition was 99%.

And the Inhibition (Plasmodium falciparum [2])?
The Inhibition was 29%.

And the Inhibition (HepG2)?
The Inhibition was 32%.

Which results are given for `CCNc1cc(C(=O)N[C@@H](Cc2ccccc2)[C@H](O)CNC2CCCCC2)cc(N2CCCCS2(=O)=O)c1`?
Inhibition (Plasmodium falciparum [1]): 99%; Inhibition (Plasmodium falciparum [2]): 98%; Inhibition (HepG2): 11%

`CCn1cc(CN2CCCC(C(=O)Nc3ccc(-c4nc5ccccc5[nH]4)cc3)C2)cn1` (stereo not drawn) was tested. Which Inhibition (Plasmodium falciparum [1]) did it give?
Its Inhibition is 100%.

What about the Inhibition (Plasmodium falciparum [2]) of the same compound?
Its Inhibition is 26%.

What about the Inhibition (HepG2) of the same compound?
Its Inhibition is 8%.

With `O=C(/C=C/c1cccc(Br)c1)NCCCCCN1CCC(c2c[nH]c3ccccc23)CC1` as the compound, how does the Inhibition (Plasmodium falciparum [1]) read?
The Inhibition was 100%.

What about the Inhibition (Plasmodium falciparum [2]) of the same compound?
The Inhibition was 15%.

What about the Inhibition (HepG2) of the same compound?
Its Inhibition is 38%.

How did the Inhibition (Plasmodium falciparum [1]) turn out when `CCCCCCN1CCN(Cc2cccc(NC(=O)c3ccc(Cl)c(Cl)c3)c2)CC1.O=C(O)C(F)(F)F` was run?
Its Inhibition is 85%.

What about the Inhibition (Plasmodium falciparum [2]) of the same compound?
Its Inhibition is 51%.

What about the Inhibition (HepG2) of the same compound?
The Inhibition was 31%.

`Cl.Oc1cc(-c2nc(-c3ccccc3)[nH]c2-c2ccncc2)ccc1Cl` was tested. Which Inhibition (Plasmodium falciparum [1]) did it give?
Its Inhibition is 96%.

What about the Inhibition (Plasmodium falciparum [2]) of the same compound?
Its Inhibition is 91%.

What about the Inhibition (HepG2) of the same compound?
The Inhibition was 64%.

For `CCCCNCC(O)COc1ccccc1-c1ccc(N/N=C/c2cccc3ccccc23)nn1` (stereo not drawn), which Inhibition (Plasmodium falciparum [1]) is on record?
The Inhibition was 99%.

And the Inhibition (Plasmodium falciparum [2])?
The Inhibition was 8%.

And the Inhibition (HepG2)?
The Inhibition was 38%.

Which Inhibition (Plasmodium falciparum [1]) does the source give for `CCCCCCN1CCC(NCc2cccc([N+](=O)[O-])c2)CC1.O=C(O)C(F)(F)F` here?
The Inhibition was 100%.

What about the Inhibition (Plasmodium falciparum [2]) of the same compound?
Its Inhibition is 16%.

What about the Inhibition (HepG2) of the same compound?
The Inhibition was 0%.

Which Inhibition (Plasmodium falciparum [1]) does the source give for `O=C(Nc1ccc(OC2CCN(Cc3ccc(F)cc3)CC2)cc1)c1cccs1.O=C(O)C(F)(F)F` here?
Its Inhibition is 84%.

And the Inhibition (Plasmodium falciparum [2])?
The Inhibition was 52%.

And the Inhibition (HepG2)?
Its Inhibition is 6%.

Which results are given for `CC1CCCCN1CCCNc1nc(NCc2ccccc2)c2ccccc2n1` (stereo not drawn)?
Inhibition (Plasmodium falciparum [1]): 95%; Inhibition (Plasmodium falciparum [2]): 14%; Inhibition (HepG2): 24%

With `COc1cc(C=CC(=O)N2CCN(Cc3cccc(C)c3)CC2)ccc1OCc1c(C)noc1C` as the compound, how does the Inhibition (Plasmodium falciparum [1]) read?
Its Inhibition is 86%.

What about the Inhibition (Plasmodium falciparum [2]) of the same compound?
The Inhibition was 95%.

What about the Inhibition (HepG2) of the same compound?
Its Inhibition is 8%.

How did the Inhibition (Plasmodium falciparum [1]) turn out when `CCCCCNc1nc(Nc2ccccc2C)nc2ccccc12.Cl` was run?
The Inhibition was 100%.

And the Inhibition (Plasmodium falciparum [2])?
The Inhibition was 30%.

What about the Inhibition (HepG2) of the same compound?
Its Inhibition is 5%.

How did the Inhibition (Plasmodium falciparum [1]) turn out when `O=C(c1cc(-c2ccco2)n[nH]1)N1CCN(S(=O)(=O)c2ccc(Br)cc2)CC1` was run?
The Inhibition was 95%.

And the Inhibition (Plasmodium falciparum [2])?
The Inhibition was 90%.

What about the Inhibition (HepG2) of the same compound?
The Inhibition was 1%.

What does the source list for `NC(=O)c1ccccc1OCC(=O)Nc1ccc(-c2cccc(-c3nc4cc(C(F)(F)F)ccc4[nH]3)c2)cc1`?
Inhibition (Plasmodium falciparum [1]): 100%; Inhibition (Plasmodium falciparum [2]): 11%; Inhibition (HepG2): 51%
